Screens (PubChem)
Vif imaging = inhibitors of HIV Vif | HEK293T cells, Vif self-association by quenched fluorescence, imaging, 24 h | inhibition, % at 7.49 µM | 340,000 tested, 0.35% active | AID 602346; in the data active means inhibition above about 50%, passing the limit was not always enough
CFTR F508del cor = CFTR F508del correction in bronchial cells | CFBE cells, YFP halide quenching; stimulated with forskolin plus potentiator P3; % fluorescence drop versus neutral controls | activity (quench increase), % at 7.58 µM | 350,000 tested, 0.36% active;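 active means mean added fluorescence quench of at least 8% versus neutral control, with both replicates also reaching 8%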;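 further: cells transiently co-express mutant CFTR-F508del with the halide-sensitive YFP; corrector assay measuring rescue of mutant channel to the surface after 24 h compound exposure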
FGF22 binding = shifts melting point of recombinant human FGF22; Q9HCT0; recombinant FGF22 thermal shift, SYPRO orange fluorescence; percent of sucrose octasulfate shift, DMSO zero; activity (Tm shift, normalised), % at 9.99 µM; 340,000 tested, 1.5% active; AID 651658;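 active means mean Tm shift, scaled 0 neutral to 100 positive control, at about 1.3% or above, every replicate too, limit read from the data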
Target sequence (Q9HCT0 whole entry, looked up): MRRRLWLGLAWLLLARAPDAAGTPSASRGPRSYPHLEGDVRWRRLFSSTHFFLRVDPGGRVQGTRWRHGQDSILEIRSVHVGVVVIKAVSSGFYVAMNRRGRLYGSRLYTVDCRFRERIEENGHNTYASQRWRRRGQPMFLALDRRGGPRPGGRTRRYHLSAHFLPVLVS
* hit, by the source's call; ? = inconclusive; nt = no result given; ! = not active in a repeat. An excerpt weighted towards active compounds, which were near 1.7% of everything screened.

SMILES	Vif imaging	CFTR F508del cor	FGF22 binding
Cc1ccc(/C=N/NC(=O)Cn2nnc(N)n2)cc1	24	-1	0
O=C(N[C@@H]1CC[C@@H](CCNS(=O)(=O)c2ccc(F)cc2)O[C@H]1CO)c1ccccn1	nt	0	0
Cc1cc(C(=O)Nc2cccc3c2O[C@@H](CN(C)C(=O)NC(C)C)[C@H](C)CN([C@H](C)CO)C3=O)n(C)n1	nt	2	0
COc1ccc(NC(=O)c2cc(S(=O)(=O)N3CCOCC3)ccc2C)cc1S(=O)(=O)N1CCOCC1	12	10*	0
COc1ccccc1N1CCN(/N=C/c2cccc(O)c2)CC1	-3	0	44*
CC12CCC(CC1O)C2C(=O)O (configuration not stated)	4	8.2*	43*
CO[C@H]1CN(C)C(=O)c2ccc(NC(=O)C3CC3)cc2OC[C@@H](C)NC[C@@H]1C	nt	1	0
C[C@H](CO)N1C[C@H](C)[C@H](CN(C)Cc2ccc3c(c2)OCO3)Oc2c(NC(=O)C3CC3)cccc2C1=O	nt	-1	0
CC1S/C(=N/N=C2CCCCC2)NC1=O (configuration not stated)	2	nt	0
COc1ccc(S(=O)(=O)Nc2cccc3c2O[C@@H](CN(C)C(=O)Nc2ccc4c(c2)OCO4)[C@@H](C)CN([C@@H](C)CO)C3=O)cc1	nt	-4	0
COc1ccc(NC(=O)CCCC2CCCCC2)cc1S(=O)(=O)N1CCCCC1	-2	nt	0
Cc1ccc(NC(=O)Nc2cccc([N+](=O)[O-])c2)nc1	-1	1	43*
COc1ccc(CCNC(=O)[C@@]2(Sc3ccc(C)cc3)CC(=O)N(C(C)C)[C@@H]2c2ccc(CO)cc2I)cc1	nt	3	1.3*
COc1ccc(-n2ncc(Cl)c(Cl)c2=O)cc1	3	-1	nt
C[C@@H]1CN([C@@H](C)CO)C(=O)CCCn2cc(nn2)CO[C@H]1CN(C)Cc1cccc(O)c1	nt	-6	0
O=[N+]([O-])c1ccc(F)c(CN2CCN(c3ncc(Cc4ccccc4)cn3)CC2)c1	nt	-5	0
Cc1occc1C(=O)N/N=C/C=C/c1ccc(N(C)C)cc1	3	0	-1
CCCCNC(=S)N1CCN(Cc2ccc3c(c2)OCO3)CC1	-5	3	1
Cc1cc(C)cc(OCC(=O)OCc2cc([N+](=O)[O-])cc3c2OCOC3)c1	-2	-1	0
COc1ccc(S(=O)(=O)N(C)C[C@@H]2OCCCC[C@H](C)Oc3ccc(NC(=O)Nc4ccc(C(F)(F)F)cc4)cc3C(=O)N([C@@H](C)CO)C[C@H]2C)cc1	nt	0	1
C[C@H](CO)N1C[C@H](C)[C@@H](CN(C)Cc2ccc3c(c2)OCO3)OCCCC[C@H](C)Oc2ccc(NC(=O)C3CCCCC3)cc2C1=O	nt	1	0
COc1ccc2[nH]c(=O)c(CN(CC3CCCO3)C(=S)Nc3ccccc3)cc2c1 (configuration not stated)	-8	-3	44*
CC(C)C[C@H]1CNC(=S)N1C[C@H]1CCCN1C[C@H](Cc1ccc(O)cc1)N1C[C@H](Cc2ccc(O)cc2)N(CC2CCCCCC2)C1=S	24	2	43*
Cc1cc(OCc2nc(-c3cccnc3)no2)c(C)cc1Br	36	nt	nt
CS(=O)(=O)N1C[C@H](O)COC[C@@H]2O[C@@H](CC(=O)NCc3ccc(-c4ccccc4)cc3)CC[C@H]21	nt	1	0
SMILES	Vif imaging	CFTR F508del cor	FGF22 binding
O=C(O)CCn1c(SCc2cccc3ccccc23)nc2ccccc21	-4	nt	nt
C/[N+]([O-])=C/c1c(OCc2ccc(Cl)cc2Cl)ccc2ccccc12	-6	-1	45*
N#Cc1ccc(-c2ccc(C3[C@@H]4CN(C(=O)C5CCC5)C[C@H]3N4)cc2)cc1 (some centres not stated)	nt	10*!	nt
COc1ccc(C(=O)NCCN(C)C)c2nc3ccccc3cc12	13	15*	0
COc1ccc(NC(=O)Nc2ccc3c(c2)C(=O)N([C@@H](C)CO)C[C@@H](C)[C@@H](CN(C)S(=O)(=O)c2cn(C)cn2)OCCCC[C@@H](C)O3)cc1	nt	0	0
Cc1ccc(CNc2ccc3c(c2)OCO3)cc1	63*	nt	nt
CCN(c1ccccc1)S(=O)(=O)c1ccc(Cl)c(NC(=O)COC(=O)c2ccc(O)cc2)c1	3	nt	nt
COc1ccc(-c2cc(C(=O)N(C)Cc3nc4ccccc4c(=O)[nH]3)c3ccccc3n2)cc1OC	25	2	44*
O=C(CC1CC1)N1CC(=O)N2[C@H](CO)[C@@H](c3ccc(/C=C/c4ccccc4)cc3)[C@H]2C1	nt	0	nt
O=c1c2ccccc2sc2c(CO)ccc(NCCN3CCCCC3)c12	-11	17*	0
O=C(CSc1nccc(=O)[nH]1)NC1CCCc2ccccc21 (configuration not stated)	3	3	0
CCC(=O)Nc1ccc(NC(=S)NC(=O)/C=C/c2ccco2)cc1	?	-1	0
O=C(C[C@H]1C[C@@H]2c3cc(NC(=O)CC4CC4)ccc3O[C@@H]2[C@@H](CO)O1)NCc1cccc(F)c1	nt	6	0
C[C@H]1CN([C@@H](C)CO)C(=O)Cc2cc(NC(=O)Nc3ccc(F)cc3)ccc2O[C@@H]1CN(C)C(=O)Nc1ccc2c(c1)OCO2	nt	3	0
CC1=C(C(=O)Nc2cccc([N+](=O)[O-])c2)C2(CCC(C)CC2)OC1=O (configuration not stated)	2	-2	44*
O=C(CSc1nnc2ccccn12)c1ccc(Cl)cc1	21	-1	43*
CCOc1ccc(S(=O)(=O)N2CCCCC2)cc1NC(=O)C1CCCC1	-2	-1	43*
CCCN(C)C[C@@H]1Oc2cc(-c3ccccc3C)ccc2S(=O)(=O)N([C@H](C)CO)C[C@@H]1C	nt	-4	0
CC(C)NC(=O)Nc1cccc2c1O[C@H](CN(C)C(=O)Nc1ccc(C(F)(F)F)cc1)[C@@H](C)CN([C@@H](C)CO)C2=O	nt	2	0
CCn1c(SCC(=O)Nc2nccs2)nnc1-c1ccc(C)cc1	-10	nt	nt
O=C(C[C@H]1C[C@H]2c3cc(NC(=O)CC4CC4)ccc3O[C@H]2[C@H](CO)O1)NCc1ccc2c(c1)OCO2	nt	-8	1
COc1ccc(S(=O)(=O)Nc2ccc3c(c2)C(=O)N([C@@H](C)CO)C[C@@H](C)[C@@H](CN(C)C(=O)CCCN(C)C)OCCCC[C@@H](C)O3)cc1	nt	0	0
Nc1ccccc1-c1ccc(Cl)cc1	1	2	0
Cc1cc(C)n2nc(C(=O)OCC(=O)c3ccccc3)nc2n1	16	-1	0
COc1cccc(NC(=O)CN(C)C(=O)CN2C(=O)NC3(CCCC3)C2=O)c1	9	3	-1
SMILES	Vif imaging	CFTR F508del cor	FGF22 binding
C[C@@H]1CN([C@@H](C)CO)C(=O)c2cc(NC(=O)Nc3ccc(C(F)(F)F)cc3)ccc2O[C@@H](C)CCCCO[C@@H]1CN(C)Cc1ccccc1	nt	5	0
COc1ccc(C(=O)Nc2cccnc2Sc2ccc(Cl)cc2)cc1	12	-1	29*
COc1ccc(S(=O)(=O)N2CC[C@@H]3[C@@H](CO)Nc4ccc(-c5ccccc5F)cc4[C@@H]32)cc1	nt	1	0
O=C(Nc1cccc(O)c1)c1ccc([N+](=O)[O-])cc1Cl	0	0	43*
O=C(C[C@H]1CC[C@@H](NC(=O)NC2CCCCC2)[C@@H](CO)O1)NCc1ccc(F)cc1	nt	-2	0
CCOC(=O)CSc1ncnc2c1nnn2-c1ccc(F)cc1	7	nt	nt
O=C(/C=C/c1cccc(F)c1)Nc1ccc(S(=O)(=O)Nc2ncccn2)cc1	-4	2	0
COc1ccccc1NC(=O)N(C)C[C@@H]1Oc2ncc(C#CCC(C)C)cc2C(=O)N([C@@H](C)CO)C[C@H]1C	nt	1	0
O=C(c1ccc(F)cc1)N1CCCCN2[C@H](C1)[C@@H](c1ccc(-c3ccc(F)cc3)cc1)[C@@H]2CO	nt	-4	0
CCC(=O)Nc1ccc2c(c1)C(=O)N(C)[C@H]1CC[C@@H](CC(=O)NCC3CC3)O[C@H]1CO2	nt	1	0
